High-throughput results (PubChem BioAssay)
ssDAF-12 act = activates DAF-12 receptor from parasite S. stercoralis | 370,000 compounds, 1% hits | AID 652126 | HEK293 ssDAF-12/GRIP1 lit1-tk-luc reporter, luminescence; % of 3 µM dafachronic acid response | activation, % at 6.8 µM;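 active = activation above the mean over all tested compounds plus 3 SD, cut at about 0.9% in these data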
DAX1 inh-1 = blocks DAX1 repression of SF-1 activated StAR promoter. HEK293T StAR-luciferase reporter, SF-1/DAX-1 repression relief. inhibition, % at 6.8 µM. 370,000 compounds, 1.1% hits. AID 652010;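 active = inhibition above the mean over all tested compounds plus 3 SD, cut at about 3.6% in these data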;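 also: higher inhibition means more luminescence from relief of DAX-1 repression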
DAX1 inh-2 = inhibits human nuclear receptor DAX1. HEK293 Gal4-DAX1 luciferase reporter, luminescence. inhibition, % at 6.75 µM. 340,000 compounds, 0.99% hits. AID 504766;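 active = inhibition above the mean over all tested compounds plus 3 SD, cut at about 4.2% in these data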;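 also: inhibition shows as a rise in luminescence from relieved DAX1 repression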
hgDAF12 agonist = activates the H. glycines DAF-12 receptor ligand-binding domain; HEK293 GAL4-hgDAF12 UAS-luciferase reporter, agonist luminescence; normalized to butyrate control; activation, % at 6.8 µM; 370,000 compounds, 1.8% hits; AID 687014;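 active = activation above a cutoff set at the mean of all screened compounds plus 3 SD, cut at about 10% in these data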
hcDAF12 agonist = H. contortus DAF-12 activation, primary screen; AID 652067; HEK293 hcDAF-12 lit1-tk-luc reporter, luminescence; 0% DMSO, 100% Δ7-dafachronic acid; activation, % at 6.8 µM; 370,000 compounds, 1.4% hits;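 active = activation above the mean of all tested compounds plus 3 SD, cut at about 5.5% in these data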
LXR ag = LXR-beta agonism as hcDAF-12 counter-screen | shares compounds with hcDAF12 agonist | HEK293 Gal4-LXR tk-luc reporter, luminescence, 24 h; normalized: DMSO 0%, positive control 100% | activation, % at 6.8 µM | 3,400 tested, under 10 active | AID 743027;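 active = mean percent activation of the reporter above a cutoff set as the average over tested compounds plus their standard deviation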
Target sequence (P55055 whole entry, looked up, the tested form may be a part): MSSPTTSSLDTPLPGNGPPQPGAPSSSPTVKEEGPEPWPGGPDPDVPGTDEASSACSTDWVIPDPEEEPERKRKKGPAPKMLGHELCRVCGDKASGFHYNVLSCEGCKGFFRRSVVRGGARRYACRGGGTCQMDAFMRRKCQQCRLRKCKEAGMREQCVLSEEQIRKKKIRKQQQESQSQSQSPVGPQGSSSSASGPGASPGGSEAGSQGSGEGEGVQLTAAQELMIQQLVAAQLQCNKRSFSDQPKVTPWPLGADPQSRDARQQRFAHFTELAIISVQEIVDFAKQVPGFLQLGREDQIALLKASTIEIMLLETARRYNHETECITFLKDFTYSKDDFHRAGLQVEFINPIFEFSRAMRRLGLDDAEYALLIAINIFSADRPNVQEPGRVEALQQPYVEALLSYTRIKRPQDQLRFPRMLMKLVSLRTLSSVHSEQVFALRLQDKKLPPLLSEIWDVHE
hcDAF12 ag = confirmation of H. contortus DAF-12 agonists. shares compounds with hcDAF12 agonist. HEK293 hcDAF-12 lit1-tk-luc reporter, luminescence; % of Δ7-dafachronic acid response. activation, % at 6.8 µM. 3,400 compounds, 61% hits. AID 743032;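 active = mean activation across triplicate tests above the threshold derived from the earlier primary screen, cut at about 5.5% in these data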
Hits are given with their value; . = inactive; / = not tested or not shown. Compounds with a hit are over-represented: about 4.1% of the library has one in this group of screens.

SMILES	ssDAF-12 act	DAX1 inh-1	DAX1 inh-2	hgDAF12 agonist	hcDAF12 agonist	LXR ag	hcDAF12 ag
COc1ccc(NC(=O)Nc2nnc(-c3ccco3)s2)cc1	1.2	.	.	12	8.3	.	9.0
COc1cccc(/C=C2\CC3(OC(=O)c4ccco4)CCCN2C3)c1 (stereo not drawn)	.	.	/	.	.	/	/
C=CCN1C(=O)[C@@H](CC(=O)N2CCOCC2)[C@]2(C(=O)OCC)CCCCC/C=C/12	.	.	/	.	.	/	/
CC1=CC2(C(Cc3ccccc3)N(CC3CC3)C(=NC(=O)c3ccccc3)N2C(=O)OCc2ccccc2)n2c(=O)n(-c3ccccc3)c(=O)n2C1 (stereo not drawn)	.	.	/	.	.	/	/
COc1ccccc1/C=N/N(C(C)=O)c1nc(-c2ccc(F)cc2)cs1	1.2	.	.	.	7.2	.	11
COc1ccc2c(c1)CN1CN(Cc3ccc(F)cc3)S(=O)(=O)CC21 (stereo not drawn)	.	.	/	.	.	/	/
CCCC(=O)N1CCC[C@]2(CC[C@@H](CCC(=O)N(CC)CC)O2)C1	.	.	/	.	.	/	/
Cc1cc(C)c(S(=O)(=O)NCCn2c(C)cc3ccccc32)c(C)c1	.	.	.	.	7.1	.	.
O=C1C=C(Nc2ccccc2)C(=O)c2ccccc21	.	.	.	.	7.6	.	7.0
CCN(CCNC(=O)[C@H]1C=C(OC)C(=O)C[C@H](c2ccccc2)[C@H]1C)C(C)=O	.	.	/	.	.	/	/
CC(O)c1nc2cc([N+](=O)[O-])ccc2n1Cc1ccccc1 (stereo not drawn)	.	.	.	.	.	/	/
CSc1nc2ccc(NC(=O)c3ccc(F)c(F)c3)cc2s1	.	.	.	.	.	/	/
CC(C)(C)C(=O)OC12CCCN(C1)/C(=C/c1ccncc1)C2 (stereo not drawn)	.	.	/	.	.	/	/
CC(C)c1ccc(C(=O)N2CCCCC2c2cc(C(=O)Nc3ccncc3)no2)cc1 (stereo not drawn)	.	.	/	.	.	/	/
Cc1ccc(N/N=C/c2ccc3c(c2)OCCO3)cc1Cl	.	.	.	.	7.8	.	8.3
O=C(O)c1ccc(-c2noc(-c3ccccc3Cl)n2)cc1	.	.	.	.	8.2	.	9.9
CC(=O)c1ccccc1NC(=O)c1ccc2c(c1)NC(=O)C(C)S2 (stereo not drawn)	.	.	.	.	.	/	/
CN(C)S(=O)(=O)c1cccc(C(=O)N/N=C\c2ccnc3ccccc23)c1	.	.	/	.	.	/	/
CCOc1ccc(NC(=O)CSc2cn[nH]n2)cc1	.	.	.	.	.	/	/
C=CCOc1ccc(C(c2c(C(=O)O)[nH]c3ccccc23)c2c(C(=O)O)[nH]c3ccccc23)cc1	.	.	.	.	7.5	.	7.6
Cc1ccc(NC(=O)C2CCCN(c3nnc(-n4cccc4)s3)C2)c(C)c1 (stereo not drawn)	.	.	/	.	.	/	/
Cc1ccc(C2c3[nH]c4ccccc4c3C[C@H]3C(=O)N(c4ccccc4C(=O)N4CCC[C@H]4C(=O)O)C(=O)N23)cc1 (stereo partly drawn)	.	.	.	.	7.6	.	.
C/C(=N/NC(=O)c1ccccc1)C(=O)O	.	.	.	.	.	/	/
Cc1cccc(SCC(=O)Nc2ccc3c(c2)OCCO3)c1	.	.	.	.	7.1	.	5.8
Fc1ccccc1N=C1NN=C(c2ccccc2)CS1	1.0	.	.	12	12	.	8.5
SMILES	ssDAF-12 act	DAX1 inh-1	DAX1 inh-2	hgDAF12 agonist	hcDAF12 agonist	LXR ag	hcDAF12 ag
COc1ccc(/C=C/C(=O)C2C(=O)C=C(C)OC2=O)cc1O (stereo not drawn)	1.6	.	.	.	13	.	.
O=C(NC(=S)Nc1ncc(Br)cc1Br)c1ccccc1	.	.	.	.	8.0	.	8.7
CCCCOc1ccc(Cc2c(Cl)nc(SC)nc2N2CCOCC2)cc1	.	.	.	.	.	/	/
Cc1cc2ccccc2n1CCNC(=O)c1ccc(S(=O)(=O)N2CCCCC2)cc1	.	.	.	.	7.5	.	.
Nc1cccc2c1C(=O)N(CCOc1ccccc1F)C2=O	1.9	.	.	11	18	.	18
COc1ccccc1C(=O)CC(=O)c1ccccc1	1.5	.	.	11	6.7	.	11
O=C1C(=C(O)c2ccccc2)C(=O)c2ccccc21	2.1	.	.	.	7.0	.	.
COC(=O)[C@H]1C[C@@]2(C)c3ccccc3N(S(=O)(=O)c3ccccc3)[C@H]2N1	.	.	/	.	.	/	/
COC(=O)C[C@@H]1CC[C@H]2[C@@H](COc3ccc(NC(=O)c4ccc(Cl)cc4)cc3C(=O)N2C)O1	.	.	/	.	.	/	/
COc1ccc(NC(=O)CCN2CCN(S(=O)(=O)c3ccc(Cl)cc3)CC2)cc1	.	.	.	.	.	/	/
CCCCN1CCCOc2cc(Br)ccc2S1(=O)=O	.	.	/	.	.	/	/
CC(=O)c1ccc(NC(=O)c2onc(C)c2Cl)cc1	.	.	.	.	7.8	.	6.4
O=C(Nc1ccccn1)c1onc2c1CCCC2	.	.	.	.	8.0	.	5.8
O=C(O)Cc1sc(Nc2ccccc2)nc1-c1cccs1	.	.	7.8	.	6.9	.	.
Clc1ccc2oc(-c3ccccc3)nc2c1	.	.	.	.	.	/	/
COc1ccc(/C=C2\CCc3ccccc3C2=O)cc1O	.	.	.	.	8.5	.	6.9
COC(=O)[C@@]1(Cc2ccc(F)cc2)[C@H]2c3cc(C(=O)N(C)C)n(Cc4ccsc4Br)c3C[C@H]2CN1C(=O)c1ccccc1	.	.	/	.	.	/	/
Cc1ccccc1NC(=O)C(C)N1C(=O)c2ccccc2C1=O (stereo not drawn)	.	.	.	.	.	/	/
CSc1cccc(NC(=O)C2CCCN(S(C)(=O)=O)C2)c1 (stereo not drawn)	.	.	.	.	.	/	/
CCCn1c(=N)n(CC(=O)c2cccs2)c2ccccc21	.	.	.	.	.	/	/
C#CCOCCOCCOCCNc1nc(N2CCN(C(=O)Cn3cc(CCCN=C(N)N)nn3)CC2)nc(N2CCN(C(=O)[C@H](Cc3ccc(O)cc3)n3cc(CCO)nn3)CC2)n1	.	/	/	.	.	/	/
O=[N+]([O-])c1ccccc1/C=C/C=Nn1c(-c2ccc(F)cc2)n[nH]c1=S	.	.	/	.	6.6	.	.
COc1c(-c2ccc(O)cc2)oc2cc(O)cc(O)c2c1=O	.	.	.	.	.	/	/
COc1ccc2c(c1)CO[C@H]([C@H](O)COC(C)=O)[C@H]2/C=C/c1ccccc1	.	.	/	.	.	/	/
CCOc1ccc(NC(=O)/C(C#N)=C/c2cn(CC(=O)O)c3ccccc23)cc1	.	.	.	.	.	/	/
SMILES	ssDAF-12 act	DAX1 inh-1	DAX1 inh-2	hgDAF12 agonist	hcDAF12 agonist	LXR ag	hcDAF12 ag
CC(=O)c1c(C)nc(-c2ccc(Cl)cc2)nc1N	1.6	.	.	.	15	.	7.3
CC(C)Oc1ccc(C(=O)Nc2nc3ccccc3[nH]2)cc1	.	.	.	.	8.7	.	.
NC(=O)c1ccccc1-c1noc(-c2ccccc2F)n1	.	/	/	.	.	/	/
Cc1cc(C)nc(SCC(=O)OCC(=O)Nc2nc3ccccc3s2)n1	.	.	.	.	8.5	.	6.5
COc1ccccc1C(=O)NNC(=O)C1CCN(C(=O)OC(C)(C)C)CC1	.	.	.	.	7.1	.	.
COc1ccccc1N1CCN(C(=O)c2cc3c(s2)-c2ccccc2OC3)CC1	.	.	.	.	.	/	/
CC(C)C(=O)OCCCN1CCC2(CCC(c3ccccc3)CC2)C1=O (stereo not drawn)	.	.	/	.	.	/	/
